AMA1-RON2 inh – inhibitors of Plasmodium falciparum AMA1-RON2 interaction; AlphaScreen AMA1-biotinylated RON2 peptide binding; Potency, µM (titrated, usually from 58.2 µM), usual class: inhibitors; 360,000 compounds, 0.2% hits; also: nearly all actives have a fitted effect of over 45% in size
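AMA1 (3D7) with his tag at 25 nM final met compounds first, then biotinylated RON2 peptide at 25 nM; detection used donor plus acceptor beads, 10 µg/mL apiece, read by AlphaScreen after 30 min at room temperature.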
Pf growth 48h – P. falciparum growth inhibition at 48 hours (one generation). P. falciparum luciferase growth in erythrocytes, 48 h. Potency, µM (highest dose often 28.7 µM), actives largely listed as inhibitors. 310,000 compounds, 5.9% hits
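Luminescence readout; reporter = integrated firefly luciferase in P. falciparum. RBC culture at 2% hematocrit, 0.1% parasitemia final, 37 C/5% CO2; decreased signal taken as growth inhibition.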
Pf growth 96h – inhibits malaria parasite growth, 96 h. P. falciparum luciferase reporter growth, 96 h. Potency, µM (series often up to 28.7 µM), usual class: inhibitors. 320,000 compounds, 6.9% hits
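Readout is luminescence from an integrated firefly luciferase in P. falciparum. Red cells, 2% hematocrit and 0.05% parasitemia final, were cultured with compound through two parasite generations (96 hours) at 37 C, 5% CO2.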
HCV inhibitor – HCV inhibition; Huh7.5.1 HCVcc-Cre infection, luciferase reporter, 44 h; Potency, µM (top dose mostly 41.8 µM), most hits filed as inhibitors; 340,000 compounds, 3.4% hits
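Reporter virus HCVcc-Cre (~0.5 moi) infects cells exposed to compound; seeding density 1,000 cells/well with 4 h settling beforehand. Luminescence, 15 sec read, taken 44 h post-infection following a 15 min RT substrate incubation.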
Each line names hits and unclear results; the compound was inactive in the other large screens; ! = not active in a repeat. Compounds with a hit are over-represented: about 11% of the library has one in this group of screens. Calls follow the shape of the dose curve; as a rule, active = well fitted curve in the direction sought with a large enough effect; inconclusive = small, poorly fitted or top-dose-only effect, or another doubt; inactive = no such curve, though single readings can be large; an effect the other way counts as inactive or inconclusive.

CCn1c(=O)cc(SCC(=O)N(C)Cc2ccccc2)c2ccccc21	Pf growth 96h inconclusive (no result: Pf growth 48h)
COC(=O)c1cc(CNC(=O)c2ccc(N3CCCC3)c([N+](=O)[O-])c2)ccc1OC	Pf growth 48h inconclusive, HCV inhibitor inconclusive
O=C(CN1C(=O)NC2(CCCc3ccccc32)C1=O)NCc1cccs1 (stereo unspecified)	none
COc1ccc(NCc2nnc(SCC(=O)Nc3nc(-c4ccccc4)cs3)n2-c2ccccc2)cc1	HCV inhibitor inconclusive
Cc1cccc(NC(=O)CN2C(=O)N/C(=C/c3cc(C)n(-c4ccncc4)c3C)C2=O)c1	Pf growth 96h inconclusive
O=[N+]([O-])c1ccc(C2Oc3ccccc3C3CC(c4ccccc4)=NN32)s1 (stereo unspecified)	Pf growth 96h inconclusive, HCV inhibitor inconclusive (no result: AMA1-RON2 inh)
COc1ccc(-n2c(COc3ccc(C)cc3)nnc2SCc2ccc(C#N)cc2)cc1	Pf growth 48h inconclusive, Pf growth 96h inconclusive, HCV inhibitor 22µM
Cc1nc(SCC(=O)Nc2ccccc2Cl)c2c(C)c(C)sc2n1	Pf growth 48h 5.2µM, Pf growth 96h inconclusive
COc1ccc(NC(=O)CSc2ccc3nnc(-c4ccccn4)n3n2)cc1	Pf growth 48h inconclusive, Pf growth 96h 12µM (no result: HCV inhibitor)
CC[C@@H]1CC=C[C@H]2[C@H]1C(=O)N(Cc1ccccc1)[C@H]2c1ccoc1	Pf growth 48h 12µM, Pf growth 96h inconclusive
Nc1c(C(=O)NCC2CCCO2)c2nc3ccccc3nc2n1Cc1ccco1 (stereo unspecified)	Pf growth 48h 9.3µM
COc1ccc(CCNC(=O)Cn2nnc(C(=O)Nc3cccc(C)c3C)c2N)cc1OC	Pf growth 96h 1.9µM, HCV inhibitor inconclusive
O=C1NC[C@H](Cc2ccccc2)N(C[C@H]2CCCN2C[C@H](Cc2ccccc2)N2C[C@H](Cc3ccccc3)N(CC3CCCCC3)C(=O)C2=O)C1=O	HCV inhibitor 8.9µM (no result: Pf growth 48h, Pf growth 96h)
Cc1ccc2c(c1)N(C(=O)CCC(=O)N1CCC(C(N)=O)CC1)CC(C)O2 (stereo unspecified)	Pf growth 96h 13.1µM
COC(=O)c1c(NC(=O)c2nc3nc(C)cc(C(F)F)n3n2)sc2c1CCC2	Pf growth 48h inconclusive, Pf growth 96h 5.22µM, HCV inhibitor 10µM
Cc1cc(C)c(C)c(OCCN2CCOCC2)c1	none
COc1ccc(CCNC(=O)c2c(N)no[n+]2[O-])cc1OC	Pf growth 96h inconclusive
CN(CC(=O)c1c(N)n(C)c(=O)n(C)c1=O)c1ccccc1	none
Cc1nnc(SCC(=O)Nc2c(C)n(C)n(-c3ccccc3)c2=O)n1Cc1ccccc1	none
CC(Nc1ncnc2ccccc12)c1ccccc1 (stereo unspecified)	HCV inhibitor 4.5µM
CC(=O)N[C@@H]1C(O[C@H]2O[C@H](C(=O)O)C(O)[C@H](O)[C@H]2O)[C@H](O)[C@@H](CO)O[C@H]1O[C@@H]1C(C(=O)O)O[C@@H](O[C@H]2[C@H](O)[C@@H](CO)OC(O)[C@@H]2NC(C)=O)[C@H](O)[C@H]1O (stereo partly specified)	Pf growth 96h 1.69µM (no result: AMA1-RON2 inh, HCV inhibitor)
O=C(COc1ccc(Cl)cc1)N(c1ccccc1Cl)C1CN2CCC1CC2 (stereo unspecified)	Pf growth 48h inconclusive, Pf growth 96h inconclusive, HCV inhibitor 10µM
CCCCCCCCCCOC(=O)Cn1c(COc2ccccc2OC)[n+](C)c2ccccc21	Pf growth 48h 1.7µM, Pf growth 96h inconclusive, HCV inhibitor 14µM
CN(Cc1ccc(F)cc1)S(=O)(=O)c1nnc(NC(=O)c2ccccc2Br)s1	none
COc1ccc(C(=O)c2ccc3oc(-c4ccc(OC)cc4)c(C#CCCO)c3c2)cc1	HCV inhibitor inconclusive (no result: Pf growth 48h, Pf growth 96h)
COc1cccc(CN2CCC(C(=O)NC(C)c3cccc4ccccc34)CC2)c1 (stereo unspecified)	none (no result: Pf growth 48h, Pf growth 96h, HCV inhibitor)
Cc1ccc(N=Nc2c(O)n(CN3CCOCC3)c3ccccc23)cc1	none
COc1ccc(-c2[nH]ncc2CN(C)Cc2nonc2C)c(OC)c1	Pf growth 96h 10.4µM
CCC1CCCCN1CCCNC(=O)CN1C(=O)COc2ccccc21 (stereo unspecified)	none
O=C(C1=C[C@H](c2csc3ccccc23)C[C@H](OCc2ccc(CO)cc2)O1)N1CCN(Cc2ccc3c(c2)OCO3)CC1	Pf growth 48h inconclusive, Pf growth 96h 4.1µM, HCV inhibitor 8.9µM
O=C(CSc1nc2ccccc2[nH]1)Nc1cc(C(F)(F)F)ccc1N1CCOCC1	Pf growth 48h inconclusive, Pf growth 96h 5.2µM, HCV inhibitor inconclusive
Cc1cc(-c2ccc(N=Nc3c(S(=O)(=O)O)cc4cc(S(=O)(=O)O)cc(N)c4c3O)c(C)c2)ccc1N=Nc1c(S(=O)(=O)O)cc2cc(S(=O)(=O)O)cc(N)c2c1O	Pf growth 48h 6.6µM, Pf growth 96h 9.5µM, HCV inhibitor inconclusive (no result: AMA1-RON2 inh)
Cc1ccc(C(=O)CSc2nnc(-c3ccco3)n2Cc2ccccc2)cc1	Pf growth 96h 7.4µM, HCV inhibitor inconclusive
CC(C)CN(C(=O)COc1ccc([N+](=O)[O-])cc1)c1c(N)n(CC(C)C)c(=O)[nH]c1=O	Pf growth 96h inconclusive
CCNCc1cc(Br)c(OCC(=O)Nc2ccccc2)c(OC)c1	Pf growth 48h inconclusive, Pf growth 96h inconclusive, HCV inhibitor 10µM
COC(=O)Cn1c(=NC(=O)c2nc3ccccc3s2)sc2cc(S(C)(=O)=O)ccc21	none (no result: AMA1-RON2 inh)
O=C(CCC(=O)N(CC(=O)NC1CCCC1)C1CCCCC1)Nc1ccccn1	Pf growth 48h inconclusive
COc1ccccc1NC(=O)COc1ccc(Br)cc1CNC1CCCC1	Pf growth 48h 12µM, HCV inhibitor inconclusive
O=C(CN1CCN(Cc2ccccc2Cl)CC1)N/N=C/c1cccs1	Pf growth 48h inconclusive
CCC(CO)Oc1cc(NCc2ccc(C(=O)O)cc2)c2ncn(C(C)C)c2c1 (stereo unspecified)	none (no result: Pf growth 48h, Pf growth 96h)
CCNC(=O)CSc1nnc(-c2ccccc2Br)n1-c1cccc(C(F)(F)F)c1	none
Cc1ccc(C2C3=C(CC(C)(C)CC3=O)NC3=C2C(=O)c2ccccc23)cc1 (stereo unspecified)	AMA1-RON2 inh inconclusive, Pf growth 48h 5.2µM, Pf growth 96h 1.9µM, HCV inhibitor inconclusive
CCN(CCCNC(=O)CCc1nc(-c2ccc(OC)cc2)no1)c1cccc(C)c1	AMA1-RON2 inh inconclusive, Pf growth 96h 13.1µM, HCV inhibitor inconclusive (no result: Pf growth 48h)
Cc1ccc(C(c2nnnn2C2CCCC2)N2CCc3ccccc32)cc1 (stereo unspecified)	Pf growth 48h inconclusive, HCV inhibitor inconclusive
C#CCOCCOCCOCCNc1nc(N2CCN(C(=O)[C@H](C(C)C)n3cc(CCO)nn3)CC2)nc(N2CCN(C(=O)[C@H]([C@@H](C)CC)n3cc(CCCCN)nn3)CC2)n1	Pf growth 48h inconclusive, Pf growth 96h inconclusive
Cc1cccc(Nc2nc(-c3ccc(F)cc3)cs2)n1	Pf growth 96h 11.7µM, HCV inhibitor inconclusive
CC(C)CNC(=O)c1ccccc1NC(=O)Nc1ccccc1	Pf growth 96h 10.4µM (no result: Pf growth 48h)
CC1Cc2ccccc2N1c1ncnc2c1nnn2Cc1ccccc1 (stereo unspecified)	HCV inhibitor 11µM
CC(=O)N[C@@H](CS)C(=O)O	HCV inhibitor 10µM!
CC(C)(C)c1ccc(OCCC(=O)Nc2cccc(S(=O)(=O)N3CCCCC3)c2)cc1	Pf growth 48h inconclusive, Pf growth 96h inconclusive, HCV inhibitor inconclusive
CC(=O)NC1[C@H]([C@H](O)[C@H](O)CO)OC(C(=O)O)=C[C@H]1N=C(N)N (stereo partly specified)	none (no result: AMA1-RON2 inh, HCV inhibitor)
O=C(COC(=O)Cc1c(F)cccc1Cl)Nc1nnc(-c2ccccc2)o1	none
CC(Sc1nnnn1C)C(=O)Nc1ccccc1-c1ccccc1 (stereo unspecified)	none
CN(C)CC/C=C1\c2cc(Cl)ccc2Sc2cc(F)c(F)cc21	HCV inhibitor 11.2µM (no result: Pf growth 48h, Pf growth 96h)
Oc1ccccc1C=NN=C1c2ccccc2-c2ccccc21	HCV inhibitor 8.9µM (no result: Pf growth 48h, Pf growth 96h)
O=c1[nH]nc(SCc2nnc(-c3ccc([N+](=O)[O-])cc3)o2)n1C1CCCCC1	AMA1-RON2 inh 3.2µM
